High-throughput results from PubChem BioAssay.
In the library only some 17% were active in any assay of this set; here they are far more common.
TDP1 cell noCPT = qHTS for Inhibitors of human tyrosyl-DNA phosphodiesterase 1 (TDP1): qHTS in cells in absence of CPT | AID 686978, 2013 | DT40 Tdp1-/- hTDP1 cells, no CPT, ATP luminescence, 48 h | Potency, µM (top dose mostly 46.2 µM), without a hit: at the top dose activity change, negative = growth inhibition, usual class: inhibitors | 15% of 420,000 active; further: on the % scale 0 is the no-effect control and ±100 the full control effect; nearly all actives have a fitted effect of over 55% in size
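DT40 Tdp1-/-;hTDP1 cells, no CPT (DMSO vehicle only), 400 cells/well; compounds pin-transferred; ≥48 hr, 37 °C; CellTiter-Glo 30 min RT dark, luminescence read.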
TGFb inhibitor = qHTS for Inhibitors of TGF-b; HepG2 CAGA-GFP TGF-b/SMAD3 reporter, GFP fluorescence, 18 h; TGF-beta stimulated, 500 pg/mL final; Potency, µM (titrated, usually from 46.1 µM), for the others: top-dose activity, negative = inhibition, most hits filed as inhibitors; 1.2% of 410,000 active; further: on the % scale 0 is the no-effect control and ±100 the full control effect; nearly all actives have a fitted effect of over 65% in size
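HEPG2 CAGA-GFP reporter cells (1000/well, DMEM with 1% FBS) received compounds, then recombinant TGF-beta at 500 pg/mL final for 18 hours at 37 degrees C. Per-cell GFP summed per well was normalised to unstimulated and stimulated DMSO controls before curve fitting.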
HT1080-NT tox = qHTS for induction of synthetic lethality in tumor cells producing 2HG: qHTS for the HT-1080-NT fibrosarcoma cell line | HT-1080-NT fibrosarcoma viability, CellTiter-Glo ATP luminescence, 48 h | Potency, µM (doses to about 46.1 µM), without a hit: at the top dose activity, negative = less viability, hits mostly cytotoxic | 1.6% of 360,000 active;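 further: NT is the 2HG producing partner of a matched IDH1 knockdown line; 0% = DMSO-treated cells and -100% = media-only wells without cells; nearly all actives have a fitted effect of over 55% in size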
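Viability of the 2HG-overproducing fibrosarcoma line after 48 hours of compound exposure at 37 degrees C was determined by luminescence with CellTiter-Glo, and concentration-effect curves were then fitted and categorized.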
HepG2 tox = qHTS for Inhibitors of TGF-b: Cytotox Counterscreen; 0.76% of 410,000 active; HepG2 CAGA-GFP viability, ATP luminescence, 18 h; Potency, µM (top dose mostly 46.1 µM), without a hit: at the top dose activity change, negative = cytotoxicity, most hits filed as cytotoxic; AID 588856, 2011
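CellTiter-Glo luminescence gave cytotoxicity after 18 hours at 37 degrees C. The cells were HepG2 CAGA-GFP in 1% FBS DMEM, stimulated with 500 pg/mL TGF-beta after compound addition. %Activity was normalised to no-cell wells (complete cell-killing) and DMSO (no toxicity), and curves were fitted and classified.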
DT40 TDP1 CPT = qHTS for Inhibitors of human tyrosyl-DNA phosphodiesterase 1 (TDP1): qHTS in cells in presence of CPT; chicken DT40 Tdp1-/-;hTDP1 cells + 20 nM CPT, ATP luminescence, 48 h; Potency, µM (top dose mostly 46.2 µM), for the others: at the top dose activity change, negative = growth inhibition, usual class: inhibitors; 12% of 420,000 active; further: on the % scale 0 is the no-effect control and ±100 the full control effect; nearly all actives have a fitted effect of over 55% in size
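Chicken DT40 Tdp1-/- cells complemented with human TDP1, 400 cells/well, exposed to compounds plus 20 nM camptothecin for at least 48 h at 37 C; viability read as ATP content by CellTiter-Glo luminescence.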
HT1080 IDH1KD tx = qHTS for induction of synthetic lethality in tumor cells producing 2HG: qHTS for the HT-1080-IDH1KD cell line. HT-1080 IDH1 knockdown viability, ATP luminescence, 48 h. Potency, µM (titrated, usually from 46.1 µM), inactives show at the top dose activity, negative = toxicity, actives largely listed as cytotoxic. 2% of 360,000 active. AID 686971, 2013;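 further: 0% = DMSO wells and -100% = cell-free medium wells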
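In this qHTS, HT-1080 cells depleted of IDH1 are exposed for 48 h at 37 °C to compound titrations. Toxicity is scored from CellTiter-Glo luminescence, with DMSO as full viability and medium alone as none.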
An asterisk follows results filed as active; ? = inconclusive; / = not tested or not shown. The call rests on the fitted dose curve; in most records, active means well fitted curve in the direction sought with a large enough effect; inconclusive means small, poorly fitted or top-dose-only effect, or another doubt; inactive means no such curve, though single readings can be large; an effect the other way counts as inactive or inconclusive. Potency means the concentration at half of the fitted maximal effect.

SMILES	TDP1 cell noCPT	TGFb inhibitor	HT1080-NT tox	HepG2 tox	DT40 TDP1 CPT	HT1080 IDH1KD tx
CC1CCCN(C(=O)c2ccc(-c3ccccc3Cl)o2)C1 (stereo not drawn)	?	-21.3%	-13.4%	-15.4%	11.6µM*	-7.7%
Oc1cc(O)c2c(c1)O[C@H](c1ccc(O)c(O)c1)[C@@H](O)C2	-7.7%	12.8%	18.9%	-2.7%	-12.6%	-1.6%
COc1ccccc1N1CCN(S(=O)(=O)c2cc(-c3cc(C)no3)ccc2C(C)C)CC1	?	-9.6%	-8.1%	-17.3%	?	-0.2%
CC(C)C[C@H](NC(=O)OC(C)(C)C)C(=O)N/N=C/C1=Cc2ccccc2OC1C (stereo partly drawn)	?	?	?	-64.4%	?	?
COC(=O)N1CCC[C@@]2(CCN(c3ccccn3)C2)C1	-16.2%	/	/	/	2.4%	/
Nc1ncc2c(n1)-c1ccoc1CC2	-22.3%	6.8%	5.2%	-39.6%	1.0%	9.8%
CCOc1ccccc1N1CC(c2nc3ccccc3n2CCCCOc2ccccc2)CC1=O (stereo not drawn)	-7.8%	?	/	-1.0%	-7.4%	/
Nc1nn(-c2ccccc2)c2ccc([N+](=O)[O-])cc12	?	-0.3%	?	-28.1%	-26.0%	?
COc1ccc(/C=C2\CC/C(=C\c3ccc(OC)cc3OC)C2=O)c(OC)c1	?	12.6%	-1.3%	-11.2%	?	11.2%
CC(C)Cn1c(SCC(=O)NC(=O)NC2CCCC2)nc2ccccc21	16.4µM*	?	?	-44.1%	25.9µM*	?
COc1ccc(-c2cc(NC(C)=O)c3ncc(-c4cccc(C(C)=O)c4)n3c2)cc1OC	20.6µM*	-9.4%	-23.1%	-2.6%	20.6µM*	?
O=C(c1ccsc1)N1CCCC(N2CCN(c3cccc(C(F)(F)F)c3)CC2)C1 (stereo not drawn)	?	?	1.4%	-17.5%	?	-1.0%
COc1cccc(/C=C/c2nc(C#N)c(N3CCN(C)CC3)o2)c1	23.1µM*	-26.0%	/	-14.4%	23.1µM*	/
COc1ccc(-n2nc3c(N4CCC(C(=O)NCCc5ccccc5C)CC4)nnc(C)c3c2C)cc1	16.4µM*	-19.9%	-1.2%	-31.2%	?	-10.8%
CCC(=O)NC(c1cccc([N+](=O)[O-])c1)c1c(OC(C)=O)ccc2ccccc12 (stereo not drawn)	?	-1.8%	-23.4%	-12.7%	?	-19.1%
CCc1cc(=O)[nH]c(SCc2nc(-c3ccc(C(F)(F)F)cc3)no2)n1	16.4µM*	-13.0%	/	-53.6%	23.1µM*	/
Cn1nnc2cc(NC(=O)Nc3ccccc3F)ccc21	16.4µM*	2.8%	-3.7%	-46.7%	?	-5.0%
CCOC(=O)[C@H]1[C@H]2COc3ccc(Br)cc3[C@@H]2N2C(=O)CN(Cc3ccc(Cl)cc3)C(=O)[C@@]12C	?	-0.4%	-25.7%	-3.1%	18.4µM*	-21.5%
CCC(CO)Oc1cc(NCc2ccc(Cl)cc2Cl)c2ncn(C(C)C)c2c1 (stereo not drawn)	?	20µM*	?	-72.1%	?	?
Cn1c(SCC(=O)N2CCc3ccccc3C2)nnc1-c1ccncc1	-22.6%	-15.3%	0.6%	-1.1%	3.6%	0.0%
COc1ccccc1Nc1nc(-c2ccccc2)nc2ccccc12	?	-1.9%	1.5%	-26.9%	?	-3.0%
